# Data taken from PubChem BioAssay (NCATS).
# Inconclusive results are not listed. A call without a number means that no potency is given here. Calls of active or inactive are those of the source. Unless noted, calls follow the shape of the dose curve; as a rule, active = well fitted curve in the direction sought with a large enough effect; inconclusive = small, poorly fitted or top-dose-only effect, or another doubt; inactive = no such curve, though single readings can be large; an effect the other way counts as inactive or inconclusive.
# What was measured:
# [1] = AP1 Signaling Pathway (AID 357; active = well fitted curve in either direction with a large enough effect, not every such curve was filed as active;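 also: ME-180 reporter cells stimulated with EGF at its EC50 level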)
# How it was run: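 Beta-lactamase reporter under AP-1 response element, ME-180 background. Stimulus: EC50 EGF. Compound exposure 5 h, 37 °C. Detection: CCF4, 2.5 h RT, 460/530 nm. Values: AC50 from titration.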
# [2] = target: Cytochrome P450 1A2 (Homo sapiens) (UniProt P05177); assay: p450-cyp1a2 (AID 410; calls by dose curve)
# How it was run: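 Inhibition was calculated relative to 57 uM furafylline (full inhibition). The reaction used human CYP1A2 at 20nM with Luciferin-ME at its Km, 100uM, driven by an NADPH-regenerating system for 60 min at room temperature.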
# [3] = NFAT Signaling Pathway (AID 444; active = well fitted curve in either direction with a large enough effect, not every such curve was filed as active;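 also: carbachol stimulus at about its EC50 of 1 µM final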); settings: Jurkat NFAT-bla M1, carbachol, beta-lactamase ratio, 5 h; at 17.2 µM (top of the series) unless noted
# How it was run: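 Jurkat cells with NFAT-driven β-lactamase reporter and co-expressed M1 receptor, stimulated with carbachol (final 1 uM, ~EC50), compound titration, 5 h at 37 °C. CCF4 loaded 1 h at RT; 460/530 nm ratio gave %activity and AC50.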
# [4] = Stat Signaling Pathway (AID 446; active = well fitted curve in either direction with a large enough effect, not every such curve was filed as active;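 also: ME-180 cervical cancer cells given 40 pM IL-6 alongside compound; SIE-controlled beta-lactamase reporter measured as 460/530 nm FRET emission ratio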)
# How it was run: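 ME-180 cells carrying a SIE-driven beta-lactamase reporter are stimulated with 40 pM IL-6 for 5 h at 37C in the presence of compound. The 460/530 nm FRET substrate ratio is read after 2.5 h at RT. Data are normalised to 300 pM IL-6 and to 125 nM JAK inhibitor controls.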
# [5] = target: Mitogen-activated protein kinase 10 (Mus musculus) (UniProt Q61831); assay: JNK3 AlphaScreen Assay (AID 530; active = well fitted curve in either direction with a large enough effect, not every such curve was filed as active;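 also: kinase came from lysate of stimulated human HepG2 cells; signal reports phosphorylation of biotinylated GST-cJun 1-79 at Ser73 with 10 µM ATP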)
# How it was run: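 qHTS format: compounds tested as titrations against IL-1beta/TNF-alpha-activated HepG2 lysate JNK3 with biotin-GST-cJun substrate and 10 uM ATP at room temperature. Loss of anti-phospho-cJun AlphaScreen signal indicates inhibition.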
# [6] = qHTS Assay for Lipid Storage Modulators (AID 1519; calls by dose curve); settings: Drosophila S3 cells, BODIPY lipid droplet/cell ratio, laser cytometry, cells loaded with oleic acid; for activity change, negative = inhibition: at 25.7 µM (top of the series)
# How it was run: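 Cells seeded at 5,000 per well were treated with compounds over a concentration series and loaded with oleic acid (400 uM, as added). Lipid droplet fluorescence (488 nm excitation, 500-530 nm channel) was read by laser-scanning cytometry and normalized to 20 uM Triacsin C.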
# [7] = target: ATP-dependent 6-phosphofructokinase (Trypanosoma brucei brucei) (UniProt O15648); assay: qHTS Assay to Find Inhibitors of T. brucei phosphofructokinase: hit validation (AID 492961)
# How it was run: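 Luminescence from ADP-Glo reports ADP generated as T. brucei PFK (1.25 nM) phosphorylates 0.5 mM fructose-6-phosphate using 0.1 mM ATP. Reactions ran 45 min at room temperature, pH 8.0.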
# [8] = target: Ubiquitin carboxyl-terminal hydrolase 1 (Homo sapiens) (UniProt O94782); assay: Inhibitors of USP1/UAF1: Pilot qHTS (AID 504865);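 also: rhodamine fluorescence freed from ubiquitin-rhodamine substrate followed over time; top concentration of the series differs between compounds; nearly all actives have a fitted effect of over 35% in size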
# How it was run: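 USP1/UAF1 complex (1nM) preincubated with compound 15 min at room temperature, then Ub-Rho substrate (150nM final) added. Fluorescence read kinetically at 480/540 nm, 6 reads every 60 seconds. Buffer: 50mM HEPES pH 7.8, 0.5mM EDTA, 0.1 mg/ml BSA, 1mM TCEP, 0.01% Tween-20.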
# [9] = target: Luciferin 4-monooxygenase (Photinus pyralis) (UniProt P08659); assay: Biochemical firefly luciferase enzyme assay for NPC (AID 624030);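 also: purified P. pyralis luciferase at 10 nM with luciferin and ATP substrate; nearly all actives have a fitted effect of over 70% in size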
# How it was run: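 Purified P. pyralis luciferase at 10 nM in 50 mM Tris Acetate (final), luminescence read within 5 minutes of enzyme addition to compounds. Activity normalised to PTC124 versus DMSO; concentration-response curves classed by r2, magnitude and activity.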
# [10] = S16 Schwann cell PMP22 intronic element firefly luciferase assay (AID 624032); also: nearly all actives have a fitted effect of over 30% in size
# How it was run: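 Rat S16 Schwann cells stably carrying firefly luciferase driven by a PMP22 intronic element, in 10% FBS, treated 24 h at 37 C. ONE-Glo luminescence normalized to PTC124 control and DMSO (0%); curves classed by r2, magnitude and activity.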
# [11] = qHTS profiling for inhibitors of Plasmodium falciparum proliferation (AID 504749); also: nearly all actives have a fitted effect of over 60% in size; settings: P. falciparum in erythrocytes, SYBR Green DNA, 72 h, at 12.8 µM (top of the series)
# How it was run: (§1)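 Readout was DNA-dye fluorescence from lysed cultures, ex 485/em 535 nm. Parasitized red cells had grown 72 h with compound; data scaled between 0.29 uM artemisinin and DMSO wells and corrected using vehicle-only plates.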
# CP191 = assay: as above; settings: P. falciparum in erythrocytes, SYBR Green DNA, 72 h; series mostly up to 12.8 µM
# How it was run: as §1
# CP217 = assay: as above; settings: P. falciparum in erythrocytes, SYBR Green DNA, 72 h; series mostly up to 12.8 µM
# How it was run: as §1
# CP250 = assay: as above; settings: P. falciparum in erythrocytes, SYBR Green DNA, 72 h; series mostly up to 12.8 µM
# How it was run: as §1
# CP256 = assay: as above; settings: P. falciparum in erythrocytes, SYBR Green DNA, 72 h; series mostly up to 12.8 µM
# How it was run: as §1
# FAB9 = assay: as above; settings: P. falciparum in erythrocytes, SYBR Green DNA, 72 h; series mostly up to 12.8 µM
# How it was run: as §1
# JCK = assay: as above; settings: P. falciparum in erythrocytes, SYBR Green DNA, 72 h; series mostly up to 12.8 µM
# How it was run: as §1
# [12] = target: 3',5'-cyclic-AMP phosphodiesterase 4B (Homo sapiens) (UniProt Q07343); assay: qHTS Assay for Inhibitors of PDE-IV (AID 607; active = well fitted activation curve with a large enough effect in the main read-out, with a control signal flat, not every such curve was filed as active)
# How it was run: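 HEK293 ACTOne cells with CNG channel (1000/well), endogenous PDE4; membrane potential dye, compounds up to 22.9 uM final. Fluorescence Ex 535/Em 590; RO 20-1724 (100 uM final) as reference.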
# [13] = measured here: cell count channel max response
# [14] = measured here: lipid channel max response
# Ubiquitin carboxyl-terminal hydrolase 1 (Homo sapiens), sequence (O94782 whole entry, looked up): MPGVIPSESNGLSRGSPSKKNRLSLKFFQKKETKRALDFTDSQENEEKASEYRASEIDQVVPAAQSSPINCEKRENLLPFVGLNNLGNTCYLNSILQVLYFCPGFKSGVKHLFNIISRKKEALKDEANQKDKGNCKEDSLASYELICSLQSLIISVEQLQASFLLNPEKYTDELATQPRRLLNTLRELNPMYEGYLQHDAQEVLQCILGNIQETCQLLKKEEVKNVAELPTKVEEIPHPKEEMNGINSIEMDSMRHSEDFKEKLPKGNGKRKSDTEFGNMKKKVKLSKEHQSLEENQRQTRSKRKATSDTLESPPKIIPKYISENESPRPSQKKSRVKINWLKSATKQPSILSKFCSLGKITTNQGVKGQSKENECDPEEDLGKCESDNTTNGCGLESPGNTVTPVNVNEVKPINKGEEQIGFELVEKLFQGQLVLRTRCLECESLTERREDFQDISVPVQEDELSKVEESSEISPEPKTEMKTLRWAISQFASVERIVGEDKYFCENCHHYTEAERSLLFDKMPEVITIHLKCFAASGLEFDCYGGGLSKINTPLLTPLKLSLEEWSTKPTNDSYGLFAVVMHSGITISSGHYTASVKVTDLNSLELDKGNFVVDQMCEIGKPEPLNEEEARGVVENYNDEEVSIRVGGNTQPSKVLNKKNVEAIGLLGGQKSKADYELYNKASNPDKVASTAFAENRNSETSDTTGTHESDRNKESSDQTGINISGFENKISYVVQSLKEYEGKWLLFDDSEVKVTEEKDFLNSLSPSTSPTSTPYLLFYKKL
# Cytochrome P450 1A2 (Homo sapiens), sequence (P05177 whole entry, looked up): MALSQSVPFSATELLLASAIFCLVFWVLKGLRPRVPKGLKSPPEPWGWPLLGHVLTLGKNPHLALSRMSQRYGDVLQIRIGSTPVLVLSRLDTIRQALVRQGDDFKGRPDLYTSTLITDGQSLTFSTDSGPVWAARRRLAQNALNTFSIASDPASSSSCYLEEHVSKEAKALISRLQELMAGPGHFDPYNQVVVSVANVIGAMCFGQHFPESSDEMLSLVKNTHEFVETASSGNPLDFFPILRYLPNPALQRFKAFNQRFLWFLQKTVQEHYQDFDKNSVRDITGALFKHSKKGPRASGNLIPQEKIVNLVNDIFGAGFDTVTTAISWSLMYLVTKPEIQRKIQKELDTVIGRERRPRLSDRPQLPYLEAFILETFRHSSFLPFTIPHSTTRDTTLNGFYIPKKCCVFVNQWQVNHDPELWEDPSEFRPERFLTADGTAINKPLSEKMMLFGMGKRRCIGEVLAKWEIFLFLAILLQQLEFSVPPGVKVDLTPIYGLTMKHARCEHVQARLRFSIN
# Luciferin 4-monooxygenase (Photinus pyralis), sequence (P08659 whole entry, looked up): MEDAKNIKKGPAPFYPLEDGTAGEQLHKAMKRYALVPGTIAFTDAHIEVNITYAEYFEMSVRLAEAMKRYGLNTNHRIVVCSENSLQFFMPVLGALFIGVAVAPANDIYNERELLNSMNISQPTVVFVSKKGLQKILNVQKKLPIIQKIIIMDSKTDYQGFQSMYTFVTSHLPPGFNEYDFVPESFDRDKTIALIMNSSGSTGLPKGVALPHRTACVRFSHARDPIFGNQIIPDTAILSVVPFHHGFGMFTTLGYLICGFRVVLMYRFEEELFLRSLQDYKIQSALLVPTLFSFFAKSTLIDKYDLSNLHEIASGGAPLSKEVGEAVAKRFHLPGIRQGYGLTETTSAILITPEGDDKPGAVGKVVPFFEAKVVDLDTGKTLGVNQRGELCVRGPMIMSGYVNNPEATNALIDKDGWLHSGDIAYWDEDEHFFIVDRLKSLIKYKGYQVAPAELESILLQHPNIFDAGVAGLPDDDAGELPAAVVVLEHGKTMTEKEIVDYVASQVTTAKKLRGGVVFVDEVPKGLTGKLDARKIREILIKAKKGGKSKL
# 3',5'-cyclic-AMP phosphodiesterase 4B (Homo sapiens), sequence (Q07343 whole entry, looked up): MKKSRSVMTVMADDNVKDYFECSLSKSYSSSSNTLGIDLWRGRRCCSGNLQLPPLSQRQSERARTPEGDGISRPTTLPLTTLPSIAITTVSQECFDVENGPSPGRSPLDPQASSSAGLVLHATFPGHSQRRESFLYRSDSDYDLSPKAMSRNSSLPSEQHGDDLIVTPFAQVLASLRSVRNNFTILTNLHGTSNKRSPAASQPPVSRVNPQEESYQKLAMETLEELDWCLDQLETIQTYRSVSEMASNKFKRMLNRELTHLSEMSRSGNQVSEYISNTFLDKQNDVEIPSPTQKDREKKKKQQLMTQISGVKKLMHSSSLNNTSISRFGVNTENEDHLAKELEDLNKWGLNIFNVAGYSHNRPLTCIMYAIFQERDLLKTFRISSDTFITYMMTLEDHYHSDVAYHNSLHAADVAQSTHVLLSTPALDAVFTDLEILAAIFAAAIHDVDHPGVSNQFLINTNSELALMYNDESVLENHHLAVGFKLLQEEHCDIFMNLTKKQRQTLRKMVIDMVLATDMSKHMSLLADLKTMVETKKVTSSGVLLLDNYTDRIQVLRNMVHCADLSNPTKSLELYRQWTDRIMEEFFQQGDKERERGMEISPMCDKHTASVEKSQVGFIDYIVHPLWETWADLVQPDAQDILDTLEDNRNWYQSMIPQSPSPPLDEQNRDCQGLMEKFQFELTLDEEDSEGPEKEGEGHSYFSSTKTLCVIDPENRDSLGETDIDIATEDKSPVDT
# ATP-dependent 6-phosphofructokinase (Trypanosoma brucei brucei), sequence (O15648 whole entry, looked up): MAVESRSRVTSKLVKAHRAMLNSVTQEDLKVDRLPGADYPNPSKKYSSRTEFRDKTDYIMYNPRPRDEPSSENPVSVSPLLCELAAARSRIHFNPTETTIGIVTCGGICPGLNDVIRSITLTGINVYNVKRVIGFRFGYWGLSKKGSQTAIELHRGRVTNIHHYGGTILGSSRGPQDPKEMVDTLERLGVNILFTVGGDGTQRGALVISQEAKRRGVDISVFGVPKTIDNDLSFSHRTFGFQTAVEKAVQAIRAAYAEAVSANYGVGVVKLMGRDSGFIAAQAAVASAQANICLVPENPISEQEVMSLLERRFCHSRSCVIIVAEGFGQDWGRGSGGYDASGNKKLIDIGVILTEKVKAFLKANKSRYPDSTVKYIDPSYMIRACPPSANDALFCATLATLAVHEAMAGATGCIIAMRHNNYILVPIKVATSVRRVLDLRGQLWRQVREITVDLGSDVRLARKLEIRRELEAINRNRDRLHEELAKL
structure (smiles),measurement,setting,value
COc1c(O[C@H]2O[C@@H](CO)[C@@H](O)[C@@H](O)[C@@H]2O)cc2c(c1OC)-c1ccc(SC)c(=O)cc1[C@H](NC(C)=O)CC2,outcome,[1],inactive
same,Potency,[2],inactive
same,"activity change, negative = inhibition",[3],5.96% (inactive)
same,outcome,[4],inactive
same,Potency,[5],inactive
same,"activity change, negative = inhibition",[6],-1.68% (inactive)
same,max response,[6]; [13],3.12%
same,max response,[6]; [14],2.91%
same,outcome,[7],inactive
same,Potency,[8],inactive
same,Potency,[9],inactive
same,Potency,[10],inactive
same,"activity, negative = inhibition",[11]; parasite line A,5.35% (inactive)
same,"activity, negative = inhibition",[11]; parasite line B,4.25% (inactive)
same,Potency,CP191,inactive
same,Potency,CP217,inactive
same,Potency,CP250,inactive
same,Potency,CP256,inactive
same,Potency,FAB9,inactive
same,Potency,JCK,inactive
CC(=O)[C@H]1CC[C@@H]2[C@H]3CC=C4C[C@@H](O)CC[C@]4(C)[C@H]3CC[C@]12C,outcome,[1],inactive
same,Potency,[2],inactive
same,"activity change, negative = inhibition",[3],3.47% (inactive)
same,outcome,[4],inactive
same,Potency,[5],inactive
same,"activity change, negative = inhibition",[6],-2.95% (inactive)
same,max response,[6]; [13],-11.5%
same,max response,[6]; [14],-15.2%
same,Potency,[8],inactive
CC1(C)S[C@@H]2[C@H](NC(=O)C(N)c3ccccc3)C(=O)N2[C@H]1C(=O)O (some centres undefined),outcome,[1],inactive
same,Potency,[2],inactive
same,"activity change, negative = inhibition",[3],-1.78% (inactive)
same,outcome,[4],inactive
same,Potency,[5],inactive
same,outcome,[12],inactive
same,"activity change, negative = inhibition",[6],-0.37% (inactive)
same,max response,[6]; [13],8.14%
same,max response,[6]; [14],6.97%
same,Potency,[8],inactive
C=CC1=C(C(=O)O)N2C(=O)[C@@H](NC(=O)/C(=N\OCC(=O)O)c3csc(N)n3)[C@@H]2SC1,outcome,[1],inactive
same,Potency,[2],inactive
same,"activity change, negative = inhibition",[3],-1.88% (inactive)
same,outcome,[4],inactive
same,Potency,[5],inactive
same,outcome,[12],inactive
same,"activity change, negative = inhibition",[6],0.264% (inactive)
same,max response,[6]; [13],6.88%
same,max response,[6]; [14],9.17%
same,Potency,[8],inactive
same,Potency,[9],inactive
same,Potency,[10],inactive
same,"activity, negative = inhibition",[11]; parasite line A,-8.61% (inactive)
same,"activity, negative = inhibition",[11]; parasite line B,-5.96% (inactive)
same,Potency,CP191,inactive
same,Potency,CP217,inactive
same,Potency,CP250,inactive
same,Potency,CP256,inactive
same,Potency,FAB9,inactive
same,Potency,JCK,inactive
